# Compound activity as filed in PubChem BioAssay.
# SKBR3 24h inh: SK-BR-3 proliferation inhibitors, primary screen, cell-based, human, 24 h. SK-BR-3 viability, CellTiter-Glo ATP luminescence; stronger effect = lower value. viability, % at 10 µM. 0.47% of 41,000 active. AID 847, 2007;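 active = viability at or below the median of all test compounds minus 3 SD, in both replicates if run twice, cut at about 45% in these data; inconclusive = duplicate replicates that disagree with each other; inactive = viability above that cutoff in every replicate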;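 note: 100% = median untreated cell wells and 0% = median positive control drug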
# Her2 expr inh: inhibitors of Her2 protein expression, primary screen, SKBR-3 cells, AlphaScreen, 66K library | SKBR-3 HER2 protein level, 18-24 h; stronger effect = lower value | 0.69% of 65,000 active | HER2 level % of control, % at 10 µM | Receptor tyrosine-protein kinase erbB-2 (Homo sapiens), P04626;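 active = HER2 level under 5% of the carrier-only control; inconclusive = no clear call, values can overlap the other calls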;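 note: 100% = DMSO carrier and 0% = 500 nM PU-H71 HSP90 inhibitor; lower value means stronger loss of Her2 protein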
# Target sequence (P04626 whole entry, looked up): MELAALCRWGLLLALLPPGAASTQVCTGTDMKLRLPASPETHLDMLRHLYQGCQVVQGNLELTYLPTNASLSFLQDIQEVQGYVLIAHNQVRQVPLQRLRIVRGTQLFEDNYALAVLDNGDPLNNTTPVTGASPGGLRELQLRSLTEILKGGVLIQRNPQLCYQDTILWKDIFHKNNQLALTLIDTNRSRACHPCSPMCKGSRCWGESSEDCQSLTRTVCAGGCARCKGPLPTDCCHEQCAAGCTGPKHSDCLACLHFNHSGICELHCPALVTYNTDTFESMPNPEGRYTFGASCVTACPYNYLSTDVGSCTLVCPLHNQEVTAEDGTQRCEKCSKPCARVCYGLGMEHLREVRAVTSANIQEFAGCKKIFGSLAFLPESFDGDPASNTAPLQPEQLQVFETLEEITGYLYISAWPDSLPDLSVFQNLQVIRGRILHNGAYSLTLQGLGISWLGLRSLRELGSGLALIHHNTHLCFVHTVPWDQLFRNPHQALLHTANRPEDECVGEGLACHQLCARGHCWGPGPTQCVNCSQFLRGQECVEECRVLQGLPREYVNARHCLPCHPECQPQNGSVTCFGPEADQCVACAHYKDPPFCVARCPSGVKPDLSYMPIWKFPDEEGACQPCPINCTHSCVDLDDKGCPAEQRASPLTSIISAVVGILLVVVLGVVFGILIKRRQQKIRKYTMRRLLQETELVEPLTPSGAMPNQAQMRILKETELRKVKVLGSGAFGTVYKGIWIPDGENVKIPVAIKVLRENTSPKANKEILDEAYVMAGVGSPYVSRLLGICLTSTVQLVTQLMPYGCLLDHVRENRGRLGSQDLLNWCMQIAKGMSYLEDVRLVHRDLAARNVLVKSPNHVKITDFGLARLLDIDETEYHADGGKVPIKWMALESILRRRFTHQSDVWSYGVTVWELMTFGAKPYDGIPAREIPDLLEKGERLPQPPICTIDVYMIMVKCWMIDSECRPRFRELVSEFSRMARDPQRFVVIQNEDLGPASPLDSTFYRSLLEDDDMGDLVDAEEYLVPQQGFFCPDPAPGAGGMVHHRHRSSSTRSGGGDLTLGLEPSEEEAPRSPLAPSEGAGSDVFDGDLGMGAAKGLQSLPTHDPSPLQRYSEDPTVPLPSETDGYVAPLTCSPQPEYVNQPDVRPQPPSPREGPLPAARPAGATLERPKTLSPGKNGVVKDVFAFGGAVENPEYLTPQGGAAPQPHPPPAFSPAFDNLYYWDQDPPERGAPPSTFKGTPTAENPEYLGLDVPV
# Jurkat tox 60K: cytotoxicity toward Jurkat T cells, primary screen, cytotoxicity control, cell-based, Jurkat E6.1, 60K MLSMR library. AID 463, 2006. Jurkat E6.1 viability, ATP luminescence, 48 h. 1.2% of 56,000 active. inhibition, % at 4 µM;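 active = inhibition above the mean inhibition of all tested compounds plus 3 SD, cut at about 28% in these data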
# Active calls of the source: *; u = inconclusive; x = no result shown. Shown are actives, neighbours in structure and some others; about 1.9% of the full set was active somewhere.
SMILES,SKBR3 24h inh,Her2 expr inh,Jurkat tox 60K
COc1ccccc1N1CCN(C(=O)CN(c2ccccc2OC)S(=O)(=O)c2ccccc2)CC1,87,69,-3
CC(=O)c1ccc(N2CCN(C(=O)C3CCN(S(=O)(=O)Cc4ccccc4)CC3)CC2)cc1,x,99,-4
Cc1cc(C(=O)N2CCN(c3cccc(Cl)c3)CC2)c(C)o1,x,78,75*
COC(=O)c1ccccc1NC(=O)C1CC(=O)N(c2ccccc2)C1 (stereo unspecified),x,92,0
COc1cc2c(=O)n(Cc3ccco3)c(=O)n(CC(=O)c3ccc(Br)cc3)c2cc1OC,56,52,0
Nc1nnc(CCN2C(=O)CSC2=O)s1,40*,102,-1
COC(=O)c1ccccc1NC(=O)CSc1nnc(CNS(=O)(=O)c2ccc(C)cc2)n1C,81,117,-6
COc1ccc2nc(S(=O)Cc3ncc(C)c(OC)c3C)[nH]c2c1 (stereo unspecified),92,88,x
Cc1nnc(SC(=O)N2c3ccccc3Sc3ccccc32)s1,x,0.9*,17
CSc1ccccc1NS(=O)(=O)c1ccccc1,x,85,-7
CCOc1ccc(-c2[nH]ncc2Oc2ccccc2OCC)c(O)c1,90,-18*,1
O=C(NC1CCCCC1)c1ccc(CNc2ccccc2)o1,96,104,1
CCc1cc(-c2[nH]ncc2-c2ccc3c(c2)OCO3)c(O)cc1O,x,-1.1*,12
Cc1cc2oc3c(c(=O)c2cc1C)C(c1ccc(C(C)C)cc1)N(CCCN1CCOCC1)C3=O (stereo unspecified),x,66,6
O=C(Nc1ccc2c(c1)OCO2)C1Cc2ccccc2CN1S(=O)(=O)c1cccs1 (stereo unspecified),92,93,-6
Cc1c(C(=O)COC(C)(C)C)[nH]c2ccccc12,86,107,-7
Cc1ccc(NC(=O)CS(=O)(=O)c2c[nH]c3ccccc23)c(C)c1,95,73,x
Cc1ccc(Cl)cc1N1CCN(C(=O)C2CCN(c3nnc(-n4cccc4)s3)CC2)CC1,x,90,41*
O=C(Nc1cccc2nsnc12)C1CC(=O)N(c2ccccc2)C1 (stereo unspecified),42*,93,7
COc1ccccc1OCC(=O)Nc1ccc(S(=O)(=O)Nc2nc(C)cc(C)n2)cc1,x,125,0
CCOC(=O)C1CCCN(S(=O)(=O)c2ccc(OC)c3ccccc23)C1 (stereo unspecified),x,104,3
Cc1cc(C(=O)CSc2nnc(-c3cccc(F)c3)n2N)c(C)n1Cc1ccc2c(c1)OCO2,x,48,37*
COc1ccc(C(=O)Nc2ccccc2)cc1S(=O)(=O)Nc1cc(C)on1,90,101,14
CCOC(=O)C1=C(N)OC2=C(C(=O)CCC2)C1c1ccco1 (stereo unspecified),93,94,4
C=CCn1c(=O)/c(=C/c2ccc(O)cc2)s/c1=C(/C#N)c1nnc2n1CCCCC2,x,94,-2
SMILES,SKBR3 24h inh,Her2 expr inh,Jurkat tox 60K
Cc1ccc2cc(C#N)c(NCc3ccco3)nc2c1,90,77,12
CN1CC2=Cc3ccccc3OC23Oc2ccccc2C=C3C1,92,-7.0*,9
CCOc1cc(C2NC(=O)N(C)C(C)=C2C(=O)OC)cc(Br)c1O (stereo unspecified),67,50,-2
CCOC(=O)C(C)Oc1cccc2c(=O)n(CC(=O)NCc3ccc4c(c3)OCO4)ccc12 (stereo unspecified),x,74,87*
CCCOc1c(OC)cccc1C1CC(=O)Nc2cc3c(cc21)OCCO3 (stereo unspecified),84,74,7
Cc1cc(C)cc(NS(=O)(=O)c2ccc3[nH]cc(C(=O)NCc4ccco4)c(=O)c3c2)c1,48,63,48*
Cc1ccc(C(CC(=O)N2CCOCC2)c2ccco2)cc1 (stereo unspecified),93,84,4
O=C(CCCCCn1c(=S)[nH]c2cc3c(cc2c1=O)OCO3)N1CCN(C2CCCCC2)CC1,x,-16*,x
CC(C(=O)Nc1ccc(S(=O)(=O)N2CCOCC2)cc1)N(c1ccccc1)S(C)(=O)=O (stereo unspecified),122,89,-1
COc1ccc(-n2nnc3c(SCC(=O)c4ccccc4)ncnc32)cc1,x,77,0
COc1cc(CN2CCN(c3cccc(Cl)c3)CC2)cc(OC)c1OC,98,69,81*
O=C(OCC#CCSc1nc2ccccc2s1)c1ccco1,102,84,0
Cc1cccn2c(=O)c3cc(C(=O)NC(C)c4ccccc4)c(=N)n(CCCn4ccnc4)c3nc12 (stereo unspecified),112,75,8
CCOc1ccccc1OCc1nn2c(COc3ccccc3)nnc2s1,84,52,6
CS(=O)(=O)N(CC(=O)NC1CC2CCC1C2)c1cccc(C(F)(F)F)c1 (stereo unspecified),94,96,-3
COc1ccc(-n2nnc3c(SCC(=O)N4CCN(c5ccccc5)CC4)ncnc32)cc1,x,83,-1
CCS(=O)(=O)CCSc1nc2ccccc2o1,100,89,-9
CCC(=O)Nc1nonc1-c1nc2ccccc2n1CC(C)C,100,108,2
CC(C)CCN(C)C1CCN(S(=O)(=O)c2cccc(C(F)(F)F)c2)CC1,x,106,-8
Cc1ccc(-n2c(Cn3cnc4ccccc43)nnc2SCC(=O)O)cc1,73,82,-1
COc1cc(/C=C(/C#N)c2ccc(F)cc2)ccc1OCc1ccc(C(=O)O)o1,119,84,-1
CCOc1ccc(N(CC)S(=O)(=O)c2ccc3c(c2)oc(=O)n3C)cc1,96,88,66*
COCCOC(=O)c1[nH]c2c(c1C)C(=O)CC(c1ccc(F)cc1)C2 (stereo unspecified),x,49,75*
O=C(O)c1cn[nH]c1-n1cnnn1,99,95,-6
O=C(Nc1nc(-c2cccs2)cs1)c1ccc(S(=O)(=O)N2CCCC2)cc1,x,36,21
SMILES,SKBR3 24h inh,Her2 expr inh,Jurkat tox 60K
OCCN1CCN(C(c2cccs2)c2ccc3cccnc3c2O)CC1 (stereo unspecified),91,48,53*
CC(C)(C)C(=O)NC1CCN(S(=O)(=O)c2cccc(C(F)(F)F)c2)CC1,23*,72,8
CCCn1c(NCc2ccco2)nc2ccccc21,95,109,0
CCOC(=O)N1CCN(C(=O)CN(c2ccc(Cl)c(C(F)(F)F)c2)S(C)(=O)=O)CC1,98,105,x
COCc1nc2ccccc2n1Cc1ccccc1,x,103,x
CCc1ccc(NC(=O)N(CCCN2CCOCC2)C(C)c2cc3cccc(OC)c3o2)cc1 (stereo unspecified),x,87,0
Cc1csc2ncc(C(=O)NCc3ccccn3)c(=O)n12,x,83,-12
CC(=O)C(Sc1ncnc2c1nnn2-c1ccc(F)cc1)C(=O)N(C)C (stereo unspecified),x,-10*,6
CCCc1nc2oc3c(N4CCNCC4)ncnc3c2c2c1CCCC2,71,-15*,0
COc1cccc(/C=N/n2c(SC)nnc2-c2ccccc2)c1O,x,63,68*
Cc1nn(Cc2ccccc2Cl)c(C)c1C(=O)N1CCN(c2ccccc2)CC1,x,60,-4
CN(C)S(=O)(=O)c1ccc(C(=O)Nc2nc(-c3cccs3)cs2)cc1,x,68,36*
CCc1nnc(NC(=O)c2ccc(S(=O)(=O)N3CCCCC3C)cc2)s1 (stereo unspecified),94,85,-4
ON1C2CCCCC2N(O)C1c1c(F)c(F)c(F)c(F)c1F (stereo unspecified),82,100,1
